Results as given in PubChem BioAssay AID504374 (National Center for Advancing Translational Sciences (NCATS), 2011).
Where “and” joins values, the source holds several entries; their conditions need not be identical. Equal values may be shown once. The campaign covered roughly 1,500 compounds. About 100 (6.7%) were called active. Not shown: some 7% with an inconclusive outcome. Calls follow the shape of the dose curve; as a rule, active = well fitted inhibition curve with a large enough effect; inconclusive = small, poorly fitted or top-dose-only effect, or effect the other way; inactive = flat fitted curve, though single readings scatter. The list comes from a sample in which actives are over-represented; it also holds similar structures and randomly drawn compounds.

What follows are compounds tested against Runt-related transcription factor 1 (Homo sapiens) + Core-binding factor subunit beta (Homo sapiens) (UniProt Q01196+Q13951) (assay: qHTS Assay for Compounds Blocking the Interaction Between CBF-beta and RUNX1 for the Treatment of Acute Myeloid Leukemia: Hit Validation). Details: AlphaScreen CBFb-His/RUNX1-biotin binding; series mostly up to 59.8 µM; activity, negative = inhibition: at the top concentration.
Runt-related transcription factor 1 (Homo sapiens) + Core-binding factor subunit beta (Homo sapiens), sequence (Q01196 whole entry, looked up): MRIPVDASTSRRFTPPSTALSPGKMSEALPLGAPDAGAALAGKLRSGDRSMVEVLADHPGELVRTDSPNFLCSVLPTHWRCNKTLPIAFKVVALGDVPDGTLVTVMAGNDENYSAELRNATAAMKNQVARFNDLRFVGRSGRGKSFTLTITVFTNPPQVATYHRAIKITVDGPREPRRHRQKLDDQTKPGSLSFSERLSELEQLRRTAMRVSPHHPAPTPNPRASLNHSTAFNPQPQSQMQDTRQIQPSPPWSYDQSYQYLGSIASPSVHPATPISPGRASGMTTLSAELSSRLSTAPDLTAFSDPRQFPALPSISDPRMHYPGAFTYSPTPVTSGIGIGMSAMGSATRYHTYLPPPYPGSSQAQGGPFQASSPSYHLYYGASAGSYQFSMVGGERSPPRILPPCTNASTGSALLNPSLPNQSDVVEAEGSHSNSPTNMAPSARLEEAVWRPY
Runt-related transcription factor 1 (Homo sapiens) + Core-binding factor subunit beta (Homo sapiens), sequence (Q13951 whole entry, looked up): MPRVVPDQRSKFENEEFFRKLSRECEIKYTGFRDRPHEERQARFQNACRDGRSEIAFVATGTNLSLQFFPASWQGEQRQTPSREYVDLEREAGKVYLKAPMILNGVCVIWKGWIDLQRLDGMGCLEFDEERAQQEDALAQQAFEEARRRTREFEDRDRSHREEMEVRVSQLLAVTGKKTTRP
Outline: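 Compounds were added to a premixed CBF-beta-His/RUNX1-biotin complex (30 nM each, 20 min) for 15 min. Nickel and streptavidin AlphaScreen beads followed for 90 min at room temperature, with emission at 440 nm […].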
% is scaled to controls: 0 for no effect and ±100 for the full control effect; potency is read from the fitted curve at half-maximal effect.
Also: nearly all actives have a fitted effect of over 60% in size.

| SMILES | activity, negative = inhibition | Potency |
| --- | --- | --- |
| CCOc1ccc(Nc2c3ccccc3nc3ccccc23)cc1 | -13% (inactive) |  |
| Oc1ccccc1/C=N/Nc1ncc(Br)cn1 |  | 3.55 µM (active) |
| CC(=O)Nc1ccc(S(=O)(=O)Nc2cc(-c3ccccc3)nn2C)cc1 | 0.969% (inactive) |  |
| O=C(Oc1ccc2c(c1)O/C(=C\c1ccncc1)C2=O)c1cccs1 | -8.69% (inactive) |  |
| S=c1[nH]c2cc3ccccc3cc2[nH]1 | 10.7% (inactive) |  |
| COc1ccc(Oc2ccc(-c3ccn[nH]3)cc2)cc1 | -8.28% (inactive) |  |
| CCCC(=O)c1cc(O)c(O)cc1O |  | 4.47 µM (active) |
| CCOC(=O)NC1=NCC(C)S1 (centres undefined) | -9.33% (inactive) |  |
| CN=c1scc(-c2ccccc2F)n1/N=C/c1ccc(O)c(O)c1O |  | 6.87 µM (active) |
| Cc1onc(-c2ccccc2)c1C(=O)NC(=S)NNC(=O)c1ccco1 | -9.63% (inactive) |  |
| CCOC(=O)CSc1nnc(Cn2nnc3ccccc32)n1-c1ccc(F)cc1 | -4.39% (inactive) |  |
| CCCCC1C2C(=O)N(c3ccc(C)cc3)C(=O)C2ON1c1ccccc1 (centres undefined) | -2.92% (inactive) |  |
| CC1CC(C)(C)OC(C[N+]2(C)CCCCC2)O1 (centres undefined) | -0.393% (inactive) |  |
| Cn1cnc(S(=O)(=O)Nc2ccc(OC(F)F)cc2)c1 | 1.32% (inactive) |  |
| CCCc1nc2sc3ccccc3c(=O)c2c(=O)n1Cc1ccc(OC)cc1 | 4.52% (inactive) |  |
| COc1ccc(NC(=O)c2cccs2)cn1 | 4.88% (inactive) |  |
| Nc1nc(Nc2ccccc2)nc(NCCO)c1[N+](=O)[O-] | -6.03% (inactive) |  |
| O=C(CSc1n[nH]c(=O)[nH]c1=O)N1CCCCCC1 | -1.59% (inactive) |  |
| Nc1cc(=O)[nH]c(SCC(=O)Nc2cc(Cl)ccc2Cl)n1 | -10% (inactive) |  |
| Cc1ccc(C)c(N2CCN(c3ccncc3N)CC2)c1 | -11.1% (inactive) |  |

| SMILES | activity, negative = inhibition | Potency |
| --- | --- | --- |
| CCOC(=O)c1nn(-c2ccc([N+](=O)[O-])cc2)cc1O | -0.376% (inactive) |  |
| CCOC(=O)Cc1csc(NC(=O)Nc2cccc(OC)c2)n1 | 6.65% (inactive) |  |
| CC(=O)NCC1(O)CCCC(C)C1 (centres undefined) | -8.56% (inactive) |  |
| c1ccc(CSc2ccc(-c3ccccn3)nn2)nc1 |  | 2.51 µM (active) |
| COc1cc(O)c2c(c1)oc(=O)c1c3cc(O)c(O)cc3oc21 |  | 3.16 µM (active) |
| COc1ccc(/C=N/NC(=O)c2ccco2)cc1OCc1ccccc1 | -0.527% (inactive) |  |
| Cc1cc(=O)cc2oc3cc(N)c(-c4c(C)cc(O)cc4O)c(C)c3nc1-2 |  | 8.88 µM (active) |
| CCOC(=O)CC(=O)CSc1nc(CC)c(C)cc1C#N | -13.7% (inactive) |  |
| COC(=O)[C@H](CCSC)NC(=O)Nc1cc(OC)cc(OC)c1 | -12.2% (inactive) |  |
| CCOC(=O)/C(C#N)=C/Nc1cc(F)ccc1C | -3.99% (inactive) |  |
| COc1ccccc1CC(=O)Nc1cccc(C(=O)Nc2nccs2)c1 | -6.81% (inactive) |  |
| Cc1cc([N+](=O)[O-])nn1Cc1ccc(C(=O)N/N=C/c2ccc(N(C)C)cc2)cc1 | -10.8% (inactive) |  |
| Cc1ccc(/C=N/N2CCN(c3ccccn3)CC2)o1 | -6.58% (inactive) |  |
| Cc1cccc(C(=O)N/C(=C\c2ccc(C)o2)C(=O)O)c1 | -12.8% (inactive) |  |
| Cc1ccc2nc(-c3ccc(N)cc3)sc2c1 | 0.903% (inactive) |  |
| CNC(=O)C(=O)N/N=C/c1cccnc1 | 26.6% (inactive) |  |
| FC(F)(F)c1cccc(-n2c(Cn3nnc4ccccc43)n[nH]c2=S)c1 | 7.14% (inactive) |  |
| O=C(O)c1cc(O)c2c(c1)[C@H]([C@H]1c3cc(C(=O)O)cc(O)c3C(=O)c3c(O[C@@H]4OC(CO)C(O)C(O)C4O)cccc31)c1cccc(O[C@@H]3OC(CO)C(O)C(O)C3O)c1C2=O (some centres undefined) |  | 0.562 µM (active) |
| O=C(COc1ccc([N+](=O)[O-])cc1Cl)N1CCOCC1 | 2.71% (inactive) |  |
| Fc1ccccc1/C=N/n1c(-c2cccnc2)n[nH]c1=S | -0.276% (inactive) |  |

| SMILES | activity, negative = inhibition | Potency |
| --- | --- | --- |
| COc1cc(/C=N/NC(=O)c2cncc(Br)c2)cc([N+](=O)[O-])c1O |  | 2.82 µM (active) |
| CCOC(=O)CN1NC2(CCCCCC2)NC1=S | -2.8% (inactive) |  |
| O=C(/C=C/c1ccccc1)c1c[nH]c2ccccc12 | -1.47% (inactive) |  |
| Cc1oc(S(=O)(=O)N2CCCC2)cc1C(=O)Nc1ccc(F)cc1 | -4.36% (inactive) |  |
| O=S(=O)(c1ccc(C(F)(F)F)cc1)N1CCCN(c2ccc(C(F)(F)F)cn2)CC1 | -5.62% (inactive) |  |
| Nn1c(SCC(=O)Nc2ccc(S(N)(=O)=O)cc2)nnc1C(F)(F)F | 4.8% (inactive) |  |
| CN(C)C(=O)Nc1ccccc1 | -3.42% (inactive) |  |
| Cc1nnn(C23C[C@@H]4C[C@@H](CC(C(=O)N5CCN(c6ccccc6)CC5)(C4)C2)C3)n1 | -5.35% (inactive) |  |
| CN(C)c1nc(-c2ccccn2)nnc1-c1ccccc1 |  | 1.41 µM (active) |
| Cc1[nH]ncc1-c1ccccc1Cl | 2.43% (inactive) |  |
| Cn1nc(-c2ccccc2)cc1NC(=O)CCCC(=O)O | -2.32% (inactive) |  |
| O=C(O)c1ccccc1C1Nc2ccccc2C(=O)N1CCCN1CCOCC1 (centres undefined) | -13.6% (inactive) |  |
| O=C(O)c1cccnc1C(=O)O |  | 14.1 µM (active) |
| c1ccc(-c2n[nH]c(-c3ccccn3)n2)nc1 |  | 1 µM (active) and 708 nM (active) |
| Cc1onc(-c2c(F)cccc2Cl)c1C(=O)Nc1ccccc1N1CCOCC1 | -11.4% (inactive) |  |
| COC(=O)Cc1[nH]c(=O)[nH]c1C(=O)OC | -2.87% (inactive) |  |
| CC(C)(C)N1CCC1C(N)=O (centres undefined) | 12.6% (inactive) |  |
| COc1cc(/C=N/Nc2ccc(S(N)(=O)=O)cc2[N+](=O)[O-])cc(OC)c1O | -20.2% (inactive) |  |
| O=C(N/N=C/c1ccc2c(c1)OCCO2)c1ccncc1 | -1.01% (inactive) |  |
